About 2,000 (36%) of roughly 5,500 compounds were called active. Another 18% or so got no clear call; they are omitted. No stated cut-off is given here; in the data, active means normalized growth mostly below about 0.91 (no sharp cut-off); inconclusive means no clear call, values can overlap the other calls; inactive means mostly above about 0.92. This is one part of the list.
Test: chemical genetic growth profiling, strain panel (AID 1159580);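 further: tested at 20 µM; growth read once vehicle control cultures reached saturation at 30 °C; 1 = growth at the plate median or of vehicle wells; lower values mean less growth of the strain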
Conditions: growth OD

Measured: normalized growth

O=c1[nH]c(=O)n(C2C[C@@H](O)[C@@H](CO)O2)cc1F (stereo partly drawn)
inactive: S. cerevisiae deletion strains, locus YJR066W, strain TOR1, hits give low values 0.932 | S. cerevisiae deletion strains, locus YKL009W, strain mrt4, hits give low values 1.04 | S. cerevisiae deletion strains, locus YKL068W, hits give low values 1 | S. cerevisiae deletion strains, locus YKL085W, strain MDH1 (second series), hits give low values 0.996 | S. cerevisiae deletion strains, locus YKL085W, strain MDH1, hits give low values 0.996 | S. cerevisiae deletion strains, locus YKL160W, strain elf1, hits give low values 1 | S. cerevisiae deletion strains, locus YKR001C, strain vps1, hits give low values 1.01 | S. cerevisiae deletion strains, locus YKR026C, strain gcn3, hits give low values 0.978 | S. cerevisiae deletion strains, locus YKR091W, strain srl3, hits give low values 0.995 | S. cerevisiae deletion strains, locus YLL001W, strain dnm1, hits give low values 0.992 | S. cerevisiae deletion strains, locus YLL026W, hits give low values 0.985 | S. cerevisiae deletion strains, locus YLL041C, strain sdh2, hits give low values 0.984 | S. cerevisiae deletion strains, locus YLR027C, strain aat2, hits give low values 0.994 | S. cerevisiae deletion strains, locus YLR039C, strain RIC1, hits give low values 1.04 | S. cerevisiae deletion strains, locus YLR058C, strain SHM2, hits give low values 1.02 | S. cerevisiae deletion strains, locus YLR102C, strain apc9, hits give low values 1.01 | S. cerevisiae deletion strains, locus YLR113W, strain HOG1, hits give low values 0.986 | S. cerevisiae deletion strains, locus YLR221C, strain rsa3, hits give low values 1.01 | S. cerevisiae deletion strains, locus YLR258W, strain gsy2, hits give low values 1.01 | S. cerevisiae deletion strains, locus YLR262C, strain YPT6 (second series), hits give low values 1.02 | S. cerevisiae deletion strains, locus YLR262C, strain YPT6, hits give low values 1.04 | S. cerevisiae deletion strains, locus YLR268W, strain sec22, hits give low values 1.03 | S. cerevisiae deletion strains, locus YLR320W, strain mms22, hits give low values 1.01 | S. cerevisiae deletion strains, locus YLR330W, strain CHS5, hits give low values 1.01 | S. cerevisiae deletion strains, locus YLR342W, strain FKS1 (second series), hits give low values 1.02 | S. cerevisiae deletion strains, locus YLR342W, strain FKS1, hits give low values 1.01 | S. cerevisiae deletion strains, locus YLR357W, strain rsc2, hits give low values 0.974 | S. cerevisiae deletion strains, locus YLR370C, strain arc18, hits give low values 1 | S. cerevisiae deletion strains, locus YLR371W, strain rom2, hits give low values 1.02 | S. cerevisiae deletion strains, locus YLR384C, strain iki3, hits give low values 0.982 | S. cerevisiae deletion strains, locus YLR418C, strain cdc73, hits give low values 1.02 | S. cerevisiae deletion strains, locus YML016C, strain PPZ1, hits give low values 1.01 | S. cerevisiae deletion strains, locus YML032C, strain rad52, hits give low values 1 | S. cerevisiae deletion strains, locus YML120C, strain ndi1, hits give low values 0.984 | S. cerevisiae deletion strains, locus YML124C, strain tub3, hits give low values 1.01 | S. cerevisiae deletion strains, locus YMR058W, strain fet3, hits give low values 0.986 | S. cerevisiae deletion strains, locus YMR078C, strain ctf18, hits give low values 1.01 | S. cerevisiae deletion strains, locus YMR125W, strain sto1, hits give low values 0.985 | S. cerevisiae deletion strains, locus YMR129W, hits give low values 0.999 | S. cerevisiae deletion strains, locus YMR205C, strain PFK2, hits give low values 1.01 | S. cerevisiae deletion strains, locus YMR223W, strain ubp8, hits give low values 1 | S. cerevisiae deletion strains, locus YMR231W, strain pep5, hits give low values 1.01 | S. cerevisiae deletion strains, locus YMR263W, strain SAP30, hits give low values 1.05 | S. cerevisiae deletion strains, locus YMR307W, strain GAS1, hits give low values 1.05 | S. cerevisiae deletion strains, locus YNL067W, strain RPL9B, hits give low values 1.06 | S. cerevisiae deletion strains, locus YNL071W, strain lat1, hits give low values 0.993 | S. cerevisiae deletion strains, locus YNL153C, strain GIM3, hits give low values 1.04 | S. cerevisiae deletion strains, locus YNL183C, strain NPR1, hits give low values 0.93 | S. cerevisiae deletion strains, locus YNL209W, strain ssb2, hits give low values 0.987 | S. cerevisiae deletion strains, locus YNL233W, strain BNI4, hits give low values 1.05 | S. cerevisiae deletion strains, locus YNL248C, strain rpa49, hits give low values 0.973 | S. cerevisiae deletion strains, locus YNL250W, strain rad50, hits give low values 1 | S. cerevisiae deletion strains, locus YNL271C, strain bni1, hits give low values 1.01 | S. cerevisiae deletion strains, locus YNL298W, strain CLA4, hits give low values 0.996 | S. cerevisiae deletion strains, locus YNL307C, strain MCK1, hits give low values 1.02 | S. cerevisiae deletion strains, locus YNL322C, strain KRE1 (second series), hits give low values 0.999 | S. cerevisiae deletion strains, locus YNL322C, strain KRE1, hits give low values 1 | S. cerevisiae deletion strains, locus YNR049C, strain mso1, hits give low values 0.982 | S. cerevisiae deletion strains, locus YNR052C, strain pop2, hits give low values 1.01 | S. cerevisiae deletion strains, locus YOL012C, strain htz1 1.63 | S. cerevisiae deletion strains, locus YOL147C, strain pex11, hits give low values 1.02 | S. cerevisiae deletion strains, locus YOR001W, strain rrp6, hits give low values 0.987 | S. cerevisiae deletion strains, locus YOR061W, strain CKA2, hits give low values 1.01 | S. cerevisiae deletion strains, locus YOR069W, strain VPS5, hits give low values 1.01 | S. cerevisiae deletion strains, locus YOR070C, strain gyp1, hits give low values 1.01 | S. cerevisiae deletion strains, locus YOR080W, strain dia2, hits give low values 1 | S. cerevisiae deletion strains, locus YOR083W, strain WHI5, hits give low values 1.01 | S. cerevisiae deletion strains, locus YOR106W, strain vam3, hits give low values 0.996 | S. cerevisiae deletion strains, locus YOR136W, strain idh2, hits give low values 1.02 | S. cerevisiae deletion strains, locus YOR144C, strain elg1, hits give low values 1.01 | S. cerevisiae deletion strains, locus YOR184W, strain ser1, hits give low values 1.02 | S. cerevisiae deletion strains, locus YOR231W, strain MKK1, hits give low values 0.98 | S. cerevisiae deletion strains, locus YOR265W, strain rbl2, hits give low values 1.01 | S. cerevisiae deletion strains, locus YOR270C, strain vph1, hits give low values 0.994 | S. cerevisiae deletion strains, locus YOR290C, strain snf2, hits give low values 0.989 | S. cerevisiae deletion strains, locus YOR316C, strain cot1, hits give low values 1.02 | S. cerevisiae deletion strains, locus YPL051W, strain arl3, hits give low values 1.02 | S. cerevisiae deletion strains, locus YPL078C, strain atp4, hits give low values 0.976 | S. cerevisiae deletion strains, locus YPL106C, strain sse1, hits give low values 1.01 | S. cerevisiae deletion strains, locus YPL240C, strain hsp82, hits give low values 0.987 | S. cerevisiae deletion strains, locus YPL241C, strain CIN2, hits give low values 1 | S. cerevisiae deletion strains, locus YPL256C, strain CLN2, hits give low values 0.957 | S. cerevisiae deletion strains, locus YPR119W, strain clb2, hits give low values 1.01 | S. cerevisiae deletion strains, locus YPR141C, strain kar3, hits give low values 1.01 | S. cerevisiae deletion strains, locus YPR163C, strain tif3, hits give low values 1.01 | S. cerevisiae deletion strains, locus YPR167C, strain met16, hits give low values 1.02 | S. cerevisiae deletion strains, strain wtn01, hits give low values 0.996 | S. cerevisiae strains, strain wild type, hits give low values 1.01

From PubChem BioAssay AID1159580 (chemical genetic matrix, 2015)
